# In PubChem BioAssay AID463173 (ICCB-Longwood Screening Facility, Harvard Medical School, 2010):
# The campaign covered roughly 52,000 compounds. About 4,300 (8.3%) were called active. The list comes from a sample in which actives are over-represented; it also holds similar structures and randomly drawn compounds. A number with no mark means an inactive call. Cut-off read from the data, not from the text of the source: active = survival mostly below about 52% (no sharp cut-off); inactive = mostly above about 56%.
# Test system: DeltatarO mutant
# Test: S. aureus survival, RN4220 and DeltatarO strains – OD600, teichoic acid synthesis inhibitors, primary screen (AID 463173)
# Settings: S. aureus RN4220 wild type/DeltatarO growth, OD600, 18 h, stronger effect = lower value, screened at 18.75 µg/mL (by protocol)
row,Structure (SMILES),survival
1,Cc1cc(C)cc(NC(=O)CCS(=O)(=O)c2ccc3nc(C)sc3c2)c1,50%
2,Cc1ccc(OCC(=O)Nc2cccc(C(=O)OCc3cc(=O)n4c(C)csc4n3)c2)cc1,89%
3,CCOc1ccc(CNCCCSc2nnnn2C)cc1OC,74%
4,Cc1cccc(OCCSc2nc3ccccc3n2CC(=O)N2CCOCC2)c1C,50%
5,CCOc1ccc(S(=O)(=O)N(CC(=O)NCc2ccccc2OC)c2ccccc2)cc1,37% (active)
6,CC(=O)C1=C(c2ccc(Cl)c(Cl)c2)N(C(C)=O)n2c(nnc2-c2ccccc2)S1,94%
7,COC(=O)CSc1nc2sc3c(c2c(=O)n1-c1ccc(C)cc1)CC(C(C)C)OC3 (stereo unspecified),61%
8,CCc1ccccc1N(CC)C(=O)C1CCN(c2ncnc3c2nc2n3CCCCC2)CC1,83%
9,CCOC(=O)c1c(C)[nH]c(C)c1S(=O)(=O)N1CCC(C(=O)Nc2ccc(OCC)cc2)CC1,-1% (active)
10,c1ccc2c(NC3CCCC3)nc(N3CCNCC3)nc2c1,26%
11,Cc1cc(C)cc(NC(=O)C2CCN(c3nc4ccccc4nc3C(F)(F)F)CC2)c1,93%
12,COc1ccc(-c2cc(C)no2)cc1S(=O)(=O)N1CCN(c2ccc(C(C)=O)cc2)CC1,91%
13,Cc1nnc(N2CCN(C(=O)NC(C)C)CC2)c2nn(-c3ccccc3)c(C)c12,72%
14,Cc1ccc(CSc2c(C)cnc3c2c(=O)n(C)c(=O)n3C)cc1,78%
15,COc1cccc(NC(=O)CCc2nc(-c3cc(OC)c(OC)c(OC)c3)no2)c1,73%
16,Cc1cccc(-c2nnc(SCC(=O)N3CCCc4ccccc43)o2)c1,11% (active)
17,CC1=C(C(=O)Nc2cccc(Cl)c2C)C2(CCCCCC2)OC1=O,0% (active)
18,Cc1ccc2oc(-c3ccc(NC(=O)c4oc5ccc(Cl)cc5c4C)cc3)nc2c1,66%
19,CCS(=O)(=O)c1nc(S(=O)(=O)c2ccc(C)cc2)c(NCC(C)C)s1,95%
20,Cc1cccc(C(=O)Nc2nnc(S(=O)(=O)N3CCC(C)CC3)s2)c1,35% (active)
21,Cc1ccc(CNC(=O)c2c[nH]n3c(=O)c(Cc4ccc(F)cc4Cl)c(C)nc23)cc1,-13% (active)
22,O=C(COC(=O)c1cc(-c2cccs2)nc2ccccc12)c1ccccc1,45%

row,Structure (SMILES),survival
1,Cc1cccc(N(C)c2nc3ccccc3c3nnc(C)n23)c1,118%
2,Cc1cc2ncn(CCC(=O)Nc3ccccc3F)c2cc1C,103%
3,CC(=O)c1cccc(NS(=O)(=O)c2cc3c(cc2C)N(C(C)=O)CCO3)c1,95%
4,CCOc1ccccc1NC(=O)CSc1c2c(nc3ccc(Cl)cc13)CCCC2,45% (active)
5,O=C(Nc1c(Cl)cccc1Cl)c1cccc2c1C(=O)N(C1CCCCC1)C2,78%
6,COc1cccc(NC(=O)CSc2nc3ccccc3n2C)c1,37% (active)
7,CCC(C)NC(=O)C1CCN(C(=O)c2ccc(-n3ccc4ccccc43)s2)CC1 (stereo unspecified),81%
8,O=C(O)c1ccc(CNCc2ccccc2Cl)s1,88%
9,CCOC(=O)c1c(NC(=O)C2c3ccccc3Oc3ccccc32)sc2c1CCC(CC)C2 (stereo unspecified),52%
10,O=C(Nc1cccc(F)c1)c1ccc2c(c1)N(Cc1ccccc1)C(=O)c1ccccc1S2(=O)=O,80%
11,CCC(c1nnnn1CCOC)N(Cc1cc2ccc(OC)cc2[nH]c1=O)C1CCCC1 (stereo unspecified),92%
12,Cc1cccc(C(=O)NCC(=O)OCc2cc(=O)n3nc(C)sc3n2)c1,82%
13,Cc1cc(OCC(=O)Nc2cc(-c3nc4ncccc4o3)ccc2C)ccc1Cl,50%
14,CCOc1ccc(C2c3c(-c4cc(C)ccc4O)n[nH]c3C(=O)N2Cc2cccnc2)cc1OCC (stereo unspecified),72%
15,COc1ccc(-c2noc(CCC(=O)Nc3cccc(C)c3C)n2)cc1OC,69%
16,CCOC(=O)N1CCC(NC(=O)c2ccc3c(c2)N(Cc2ccc(F)cc2)C(=O)c2ccccc2S3=O)CC1 (stereo unspecified),58%
17,CCCNS(=O)(=O)c1ccc(CCC(=O)NCC2CCCO2)cc1 (stereo unspecified),89%
18,Cc1ccc(N2C(=O)CSC23C(=O)N(CC(=O)NC2CCCCC2)c2ccccc23)cc1C (stereo unspecified),94%
19,CCOc1cc(CNC(=O)c2ccc3nc(C(C)C)oc3c2)cc(OCC)c1OCC,47% (active)
20,CCOC(=O)c1cnc2ccc(OC)cc2c1NCCc1ccc(OC)c(OC)c1,65%
21,O=C(C1CCC(CNS(=O)(=O)c2cccs2)CC1)N1CCN(c2ccc(Cl)cc2)CC1 (stereo unspecified),60%
22,COC1CCCC(C(=O)Nn2c(C3CC3)nc3ccccc3c2=O)C1 (stereo unspecified),69%

row,Structure (SMILES),survival
1,O=C(NC1CCCCC1)N(Cc1ccccc1)Cc1cc2cc3c(cc2[nH]c1=O)OCCO3,52%
2,Nc1nc(SCc2ccccc2)ns1,53%
3,CCCc1cc(=O)oc2cc(C)c3c(-c4cccc(OC)c4)coc3c12,67%
4,CCOC(=O)c1c(NC(=O)CCCOc2ccc(C(C)(C)C)cc2)sc2c1CCCC2,14% (active)
5,Cc1cc(Cl)ccc1NC(=O)CCn1nc(C)c2c(C)n(-c3ccccc3)nc2c1=O,72%
6,CCOC(=O)c1cc2c(ccn2-c2ccc(F)cc2)n1CC(=O)c1ccc2c(c1)OCCO2,100%
7,CCc1nc2ccc(C(=O)NCCc3ccccc3OC)cc2nc1CC,73%
8,Cc1ccccc1C(=O)Nc1cccc(C(=O)OCc2cc(=O)n3c(C)csc3n2)c1,87%
9,CC(C)(C)c1ccc(OCCOCCn2c(-c3ccc(Cl)cc3)nc3ccccc3c2=O)cc1,115%
10,COc1ccc(-c2nc(Cn3c(SCc4ccc(C)cc4)nc4cccnc43)c(C)o2)cc1OC,113%
11,CCOC(=O)c1cc2c(=O)n3ccccc3nc2n(Cc2ccco2)c1=NC(=O)c1cc(C)cc(C)c1,29% (active)
12,COc1ccc(C2CC(=O)N(CC(=O)Nc3cc(C)ccc3C)c3ccccc3S2)cc1 (stereo unspecified),79%
13,CCc1ccc2c(c1)NC(c1ccc(C)cc1)=NC(c1cccs1)=N2,68%
14,Cc1cccc(NC(=O)c2c(NC(=O)c3ccccc3)sc3c2CCC3)c1,72%
15,CCc1ccc(NC(=O)CC(c2cc(OC)c(OC)c(OC)c2)N2Cc3ccccc3C2=O)cc1 (stereo unspecified),79%
16,CN1C(=O)Cc2cc(S(=O)(=O)CCC(=O)Nc3ccccc3)ccc21,83%
17,O=C(CSc1nnc(-c2ccccc2)c(-c2ccccc2)n1)Nc1ccccc1Cl,75%
18,CCOc1ccc(NS(=O)(=O)c2ccc3[nH]cc(C(=O)N4CCCC4)c(=O)c3c2)cc1,85%
19,N#Cc1nc(-c2ccc(COc3ccccc3)o2)oc1NCc1ccccc1,70%
20,COc1ccc(CNC(=O)c2cc3cc(OC)ccc3oc2=O)cc1,51%
21,Cc1ccc(-c2noc(-c3ccccc3NC(=O)C3CC(=O)N(c4ccc(C)cc4)C3)n2)cc1 (stereo unspecified),48%
22,Cc1cc(NS(=O)(=O)c2ccc(NC(=O)COc3ccc(Br)cc3C)cc2)no1,32% (active)
